Test results as given in PubChem BioAssay AID1159580 (chemical genetic matrix, 2015).
“And” between values parts separate entries of the source, which are not always exact repeats. Equal values may be shown once. Out of some 5,500 compounds screened, about 2,000 (36%) were called active. About 18% were inconclusive and are not listed. No stated cut-off is given here; in the data, active means normalized growth mostly below about 0.91 (no sharp cut-off); inconclusive means no clear call, values can overlap the other calls; inactive means mostly above about 0.92. This is one part of the list.

Experiment: chemical genetic growth profiling, strain panel (AID 1159580);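 further: tested at 20 µM; growth read once vehicle control cultures reached saturation at 30 °C; 1 = growth at the plate median or of vehicle wells; lower values mean less growth of the strain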
Conditions: S. cerevisiae deletion strains, growth OD

Measured: normalized growth

C[C@H]1[C@H]2CCC3C4CC=C5C[C@@H](N(C)C)CC[C@]5(C)C4CC[C@@]32CN1C (stereo partly specified)
inactive: locus YAL013W, strain DEP1, hits give low values 0.994 | locus YAL021C, strain ccr4, hits give low values 1.01 | locus YAL026C, strain drs2, hits give low values 0.997 | locus YAL030W, strain snc1, hits give low values 0.996 | locus YBL061C, strain skt5, hits give low values 0.995 | locus YBR009C, strain hhf1, hits give low values 0.95 | locus YBR021W, strain FUR4, hits give low values 1 | locus YBR023C, strain chs3, hits give low values 0.994 | locus YBR171W, strain sec66, hits give low values 0.983 | locus YBR229C, strain ROT2, hits give low values 0.956 | locus YBR231C, strain swc5, hits give low values 0.972 | locus YBR279W, strain paf1, hits give low values 0.994 | locus YCL011C, strain gbp2, hits give low values 0.988 | locus YCL016C, strain dcc1, hits give low values 0.986 | locus YCL029C, strain bik1, hits give low values 0.988 | locus YCL061C, strain MRC1, hits give low values 0.994 | locus YCL069W, strain vba3, hits give low values 1 | locus YCR088W, strain abp1, hits give low values 0.996 | locus YDL005C, strain med2, hits give low values 0.992 | locus YDL035C, strain GPR1, hits give low values 0.949 | locus YDL040C, strain nat1, hits give low values 0.974 | locus YDL074C, strain BRE1, hits give low values 1.01 | locus YDL101C, strain DUN1, hits give low values 0.989 | locus YDL134C, strain PPH21, hits give low values 0.958 | locus YDL185W, strain tfp1, hits give low values 0.999 | locus YDL192W, strain arf1, hits give low values 0.984 | locus YDR001C, strain nth1, hits give low values 0.993 | locus YDR069C, strain doa4, hits give low values 0.976 | locus YDR101C, strain arx1, hits give low values 1.04 | locus YDR137W, strain rgp1, hits give low values 0.994 | locus YDR150W, strain NUM1, hits give low values 0.981 | locus YDR159W, strain sac3, hits give low values 0.941 | locus YDR162C, strain NBP2, hits give low values 0.989 | locus YDR195W, strain ref2 0.945 | locus YDR297W, strain sur2, hits give low values 1 | locus YDR318W, strain mcm21, hits give low values 0.957 | locus YDR334W, strain swr1, hits give low values 0.996 | locus YDR335W, strain msn5, hits give low values 0.992 | locus YDR388W, hits give low values 0.984 | locus YDR502C, strain sam2, hits give low values 0.977 | locus YEL003W, strain gim4, hits give low values 0.994 | locus YEL037C, strain rad23, hits give low values 0.999 | locus YEL061C, strain CIN8 (second series), hits give low values 0.992 | locus YEL061C, strain CIN8, hits give low values 0.991 | locus YER015W, strain faa2, hits give low values 0.986 | locus YER016W, strain bim1, hits give low values 0.988 | locus YER110C, hits give low values 0.99 | locus YER111C, strain swi4, hits give low values 0.992 | locus YER155C, strain BEM2 (second series), hits give low values 0.867 | locus YER155C, strain BEM2, hits give low values 0.999 | locus YER167W, strain BCK2, hits give low values 0.999 | locus YFR010W, strain ubp6, hits give low values 0.997 | locus YGL078C, strain dbp3, hits give low values 0.996 | locus YGL086W, strain mad1, hits give low values 1.02 | locus YGL167C, strain pmr1, hits give low values 0.981 | locus YGL173C, strain kem1, hits give low values 0.99 | locus YGL227W, strain vid30, hits give low values 0.985 | locus YGL240W, strain doc1, hits give low values 0.967 | locus YGL248W, strain PDE1, hits give low values 0.965 | locus YGL253W, strain hxk2, hits give low values 0.974 | locus YGR078C, strain PAC10, hits give low values 0.981 | locus YGR135W, strain pre9, hits give low values 0.968 | locus YGR252W, strain gcn5, hits give low values 0.939 | locus YHR013C, strain ard1, hits give low values 0.918 | locus YHR027C, strain rpn1, hits give low values 0.997 | locus YHR030C, strain SLT2, hits give low values 1 and 1.01 | locus YHR079C, strain IRE1 (second series), hits give low values 0.996 | locus YHR079C, strain IRE1, hits give low values 1.01 | locus YHR094C, strain hxt1, hits give low values 0.975 | locus YHR129C, strain ARP1, hits give low values 0.994 | locus YHR142W, strain chs7, hits give low values 0.99 | locus YHR200W, strain rpn10, hits give low values 0.986 | locus YIL066C, strain RNR3, hits give low values 0.986 | locus YIL073C, strain SPO22, hits give low values 0.957 | locus YIL125W, strain kgd1, hits give low values 0.995 | locus YIR030C, strain dcg1, hits give low values 0.999 | locus YJL092W, strain hpr5, hits give low values 0.992 | locus YJL095W, strain BCK1 (second series), hits give low values 0.991 | locus YJL095W, strain BCK1, hits give low values 0.963 and 0.999 | locus YJL115W, strain asf1, hits give low values 1 | locus YJL129C, strain trk1, hits give low values 0.99 | locus YJL134W, strain LCB3, hits give low values 0.993 | locus YJL154C, strain vps35, hits give low values 1 | locus YJL164C, strain tpk1, hits give low values 0.996 | locus YJL166W, strain qcr8, hits give low values 0.986 | locus YJL168C, strain set2, hits give low values 0.993 | locus YJL187C, strain SWE1 (second series), hits give low values 0.98 | locus YJL187C, strain SWE1, hits give low values 0.994 | locus YJR043C, strain POL32, hits give low values 0.993 | locus YJR066W, strain TOR1, hits give low values 0.958
active: locus YDR392W, strain spt3, hits give low values 0.551
